FMDV inh: antivirals against foot and mouth disease virus. FMDV antiviral cell-based qHTS. Potency, µM (doses to about 57.9 µM), for the others: top-dose activity change, negative = inhibition, hits mostly inhibitors. 1.2% of 410,000 active; calls by dose curve; tested in HEK293T cells; further: read-out not given here; potency means the concentration at half of the fitted maximal effect; on the % scale 0 is the no-effect control and ±100 the full control effect; nearly all actives have a fitted effect of over 45% in size
Sm TGR block: S. mansoni TGR enzyme inhibition. Q962Y6. purified TGR, DTNB reduction, TNB absorbance 405 nm. Potency, µM (titrated, usually from 114 µM), without a hit: top-dose activity change, negative = inhibition, hits mostly inhibitors. 3% of 360,000 active; active means well fitted inhibition curve with a large enough effect; inconclusive means small, poorly fitted or top-dose-only effect; inactive means no such curve, though single readings can be large or run the other way; further: potency means the concentration at half of the fitted maximal effect; on the % scale 0 is the no-effect control and ±100 the full control effect; nearly all actives have a fitted effect of over 60% in size
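Kinetic colorimetric format: TGR-catalysed, NADPH-driven DTNB reduction monitored via TNB absorbance. Enzyme dispensed at 20 nM; compound exposure 15 min at room temperature before reaction start.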
Shiga inhibitor: Shiga toxin inhibition; Vero cells, Shiga toxin protein synthesis inhibition reporter; inhibition, % at 38.7 µM; 9.2% of 290,000 active; AID 2315; in the data active means inhibition mostly above about 28%, no sharp cut-off; inactive means mostly below about 43%; further: 0% is about no effect
CHX counter: affects cycloheximide protein synthesis inhibition readout, counter-screen; cell reporter, cycloheximide protein synthesis inhibition counterscreen; max response, %; 12% of 300,000 active; AID 2314; in the data active means max response mostly above about 13%, no sharp cut-off; inactive means mostly below about 14%; further: read at 38.3 µM for the half of the compounds with a filed dose; 0% is about no effect
An asterisk follows results filed as active; [ ] = dose if it differs, or a comment. Only some compounds are listed: those with a hit (about 12% of all), similar ones and a draw of the others.

Screening COc1ccc(N2CCN(C(=O)CN3CCSc4ccccc43)CC2)cc1 returned FMDV inh inconclusive and Sm TGR block 4%.
For Cn1cnc2cc(NC(=O)c3ccc(Cl)cc3)ccc21 the results were FMDV inh 40%, Sm TGR block -8%, Shiga inhibitor 55* and CHX counter 27*.
Screening Cc1ccc(C(=O)Nc2nc(C(C)(C)C)cs2)s1 returned FMDV inh -8%, Sm TGR block 25%, Shiga inhibitor 158* and CHX counter 57*.
Screening CN1CCN(c2ccc(NC(=O)c3cccc(OCc4ccccc4)c3)cc2)CC1 returned FMDV inh 7%, Sm TGR block 0%, Shiga inhibitor 60* and CHX counter 23*.
N=C1S/C(=C\c2ccc(-c3cccc(Cl)c3)o2)C(=O)N1c1nccs1 was read as FMDV inh -8%, Sm TGR block -20%, Shiga inhibitor 10 and CHX counter 9.
For O=S(=O)(Nc1cccc(-c2ccc(N3CCCCCC3)nn2)c1)c1ccc(F)cc1 the results were FMDV inh 32%, Sm TGR block 6%, Shiga inhibitor 85* and CHX counter 43*.
For O=C(Nc1ccc(-c2nc3ccccc3o2)cc1)c1ccc(N2CCOCC2)c([N+](=O)[O-])c1 the results were FMDV inh inconclusive, Sm TGR block -29%, Shiga inhibitor 24 and CHX counter 8.5*.
For Cc1c(O)ccc(NC(=O)/C=C/c2ccccc2)c1C the results were FMDV inh 14%, Sm TGR block 5%, Shiga inhibitor 48* and CHX counter 12.
For CC(=O)c1ccc(N2CCN(c3ncnc4onc(C)c34)CC2)cc1 the results were FMDV inh inconclusive and Sm TGR block 4%.
`COC(=O)C1=C(C)N(C(C)C)C(=O)C1(NC(=O)c1ccc(C(C)(C)C)cc1)C(F)(F)F` (stereo not given) gave FMDV inh -14% and Sm TGR block 9%.
COc1ccc(-c2nc3c4ccccc4n(CC(=O)N4CCN(c5ccccc5F)CC4)c(=O)n3n2)cc1 was read as FMDV inh 5% and Sm TGR block 22%.
[O-]/C(=C(\C(=S)NCc1ccco1)[n+]1ccccc1)c1ccccc1Br was read as FMDV inh -1%, Sm TGR block 25µM*, Shiga inhibitor -23 and CHX counter -2.
For O=C(CSc1ccccn1)Nc1ccc2c(c1)oc1ccccc12 the results were FMDV inh 36%, Sm TGR block -16%, Shiga inhibitor 57* and CHX counter 42*.
CC(=O)NCc1ccc(-c2csc(-c3cccs3)n2)cc1 was read as FMDV inh 46%, Sm TGR block 23%, Shiga inhibitor 86* and CHX counter 21*.
Cc1ccccc1-c1nnc(SCCC(=O)N2CCOCC2)o1 was read as FMDV inh 23%, Sm TGR block -3%, Shiga inhibitor 70* and CHX counter 23*.
`CCc1[nH]nc(C(=O)N2CCCC(CCC(=O)N3CCN(c4ccccn4)CC3)C2)c1C` (stereo not given) gave FMDV inh inconclusive, Sm TGR block 0%, Shiga inhibitor 34 and CHX counter 13*.
Screening Cc1nc(C)c(-c2ccc(SCc3cccc(F)c3)nn2)s1 returned FMDV inh 15%, Sm TGR block -15%, Shiga inhibitor 25 and CHX counter 21*.
`O=C(CSCc1ccc(Cl)cc1)NCCSCc1ccco1` gave FMDV inh -10%, Sm TGR block 28µM*, Shiga inhibitor 5 and CHX counter 18.
Screening Cc1ccc(-c2nnn3c2nc(NCc2ccc4c(c2)OCO4)c2ccccc23)cc1 returned FMDV inh 6% and Sm TGR block -3%.
CC(C)(C)c1csc(NC(=O)c2ccncc2)n1 was read as FMDV inh inconclusive, Sm TGR block 4%, Shiga inhibitor 19 and CHX counter 14.
CN(CCC#N)c1ccc(C=C(C#N)c2ccc(Br)cc2)cc1 was read as FMDV inh 7%.
`c1ccc(-c2ccc(-n3ccnc3)cc2)cc1` gave Sm TGR block -44%, Shiga inhibitor 36 and CHX counter 8.0*.
`O=[N+]([O-])c1cc(-c2nnc(Nc3ccccc3)c3ccccc23)ccc1N1CCOCC1` gave FMDV inh -15%, Sm TGR block -3%, Shiga inhibitor -3 and CHX counter -2.
`Cc1ccc(-c2ccc(CCC(=O)O)n2-c2cccc(C)c2C)cc1` gave FMDV inh -16% and Sm TGR block 22µM*.
For CCOC(=O)c1cccc(NC(=O)C2CCN(S(=O)(=O)c3c(C)noc3/C=C/c3ccc(C)cc3)CC2)c1 the results were FMDV inh inconclusive and Sm TGR block 8%.
`CC(N)(COP(=O)(O)O)C(=O)O` (stereo not given) gave FMDV inh -4%.
`Cc1cc(C)c(NC(=O)CN2C(=O)c3cccnc3Oc3ccc(C)cc32)c(C)c1` gave FMDV inh -17% and Sm TGR block -3%.
Screening Oc1c(C(Nc2ccccn2)c2ccccc2F)ccc2cccnc12 (stereo not given) returned FMDV inh 7%, Sm TGR block 2µM*, Shiga inhibitor 12 and CHX counter 17.
Nc1nc(Nc2cccc(F)c2)nc2ccccc12 was read as FMDV inh -9%, Sm TGR block 4%, Shiga inhibitor 105* and CHX counter 29*.
For Cc1ccc(NC(=S)NCc2ccccn2)cc1 the results were FMDV inh 46%, Sm TGR block 6%, Shiga inhibitor 108* and CHX counter 38*.
For CCCCN1C(=O)CN(C2CCCCCC2)C(=O)C1c1ccc(OC(C)C)c(OC)c1 (stereo not given) the results were FMDV inh -9% and Sm TGR block inconclusive.
Screening O=S(=O)(N/N=C/c1cccc(OC2CSC2)c1)c1ccccc1 returned FMDV inh 25%, Sm TGR block -10%, Shiga inhibitor -4 and CHX counter -1.
Screening COc1cccc(Cn2c(CNC(=O)c3cc([N+](=O)[O-])ccc3Cl)nc3cccnc32)c1 returned FMDV inh -25% and Sm TGR block -10%.
For Cc1oc2ncn(CC(C)C)c(=O)c2c1C(=O)N1CCN(c2ccc(F)cc2)CC1 the results were FMDV inh -6% and Sm TGR block 2%.
Screening O=S(=O)(c1ccc2nc(COc3ccc(Cl)cc3Cl)[nH]c2c1)N1CCOCC1 returned Sm TGR block 9%[11.4 µM], Shiga inhibitor 22 and CHX counter 14*.
`Cc1ccccc1OCCSc1nc2ccc(NC(=O)c3cccs3)cc2s1` gave FMDV inh inconclusive and Sm TGR block 3%.
COc1ccc(NC(=O)CSc2nc(C)c3c(c2C#N)CCCC3)cc1 was read as FMDV inh -17%, Sm TGR block 1%, Shiga inhibitor -25 and CHX counter 2.
For N#CCOc1ccccc1/C=C/c1nc2ccccc2c(=O)[nH]1 the results were FMDV inh 17%, Sm TGR block 0%, Shiga inhibitor 83* and CHX counter 30*.
Screening CCc1cccc(NC(=O)C2CCC(CNS(=O)(=O)c3ccc(Br)s3)CC2)c1 (stereo not given) returned FMDV inh inconclusive and Sm TGR block -2%.

Screening results as filed in PubChem BioAssay.
